From PubChem BioAssay (Tox21)
“And” between values parts separate entries of the source, which are not always exact repeats. Equal values may be shown once. Unmarked numbers belong to inactive results. Records with an inconclusive call do not appear. Where a call stands in place of a potency, no number is given. The source made the active and inactive calls. Calls come from the whole dose curve.

How the values were obtained:
[1] = molecular target: Acetylcholinesterase (Homo sapiens) (UniProt P22303); experiment: Acetylcholinesterase (AChE) small molecule antagonists: colormetric cell-based qHTS assay (AID 1347395); note: nearly all actives have a fitted effect of over 30% in size; note: potency is the fitted concentration of half-maximal effect
Procedure, shortened: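 AChE inhibition read colorimetrically via DTNB–thiocholine in SH-SY5Y cells. Compound 30 min, substrate 90 min, both 37 C.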

[2] = molecular target: Acetylcholinesterase (Homo sapiens) (UniProt P22303); experiment: Acetylcholinesterase (AChE) small molecule antagonists: fluorescence cell-based qHTS assay (AID 1347398); details: Potency: AChE activity; outcome: AChE activity; note: nearly all actives have a fitted effect of over 50% in size; note: potency is the fitted concentration of half-maximal effect
Procedure, shortened: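 Fluorimetric cell-based assay: intact SH-SY5Y cells, 30 min compound preincubation at 37 C, acetylthiocholine substrate with thiol probe Thiolite Green, 40 min RT development, fluorescence 490/520 nm.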

[3] = molecular target: Acetylcholinesterase (Homo sapiens) (UniProt P22303); experiment: Acetylcholinesterase (AChE) small molecule antagonists: enzyme-based qHTS assay with human liver microsomes (AID 1347399); details: Potency: qHTS inhibition; outcome: qHTS inhibition; note: nearly all actives have a fitted effect of over 60% in size
Procedure, shortened: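 Recombinant human AChE (50 mU/mL in the enzyme mix) and human liver microsomes (0.25 mg/mL final) were preincubated with compound and NADPH (0.25 mg/mL final) for 30 min at 37 C. Acetylthiocholine/DTNB was then added; thiocholine was read colorimetrically after 10 min at room temperature.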

[4] = molecular target: Acetylcholinesterase (Homo sapiens) (UniProt P22303); experiment: Acetylcholinesterase (AChE) small molecule antagonists: enzyme-based qHTS assay (AID 1347397); details: Potency: AChE enzyme activity inhibition; outcome: AChE enzyme activity inhibition; note: nearly all actives have a fitted effect of over 55% in size; note: potency is the fitted concentration of half-maximal effect
Procedure, shortened: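 Absorbance-based detection of thiocholine with DTNB served as the read-out. Recombinant human AChE was exposed to compound for 30 min at RT before a 10 min RT incubation with acetylthiocholine.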

Chain of Acetylcholinesterase (Homo sapiens) (P22303 whole entry, looked up): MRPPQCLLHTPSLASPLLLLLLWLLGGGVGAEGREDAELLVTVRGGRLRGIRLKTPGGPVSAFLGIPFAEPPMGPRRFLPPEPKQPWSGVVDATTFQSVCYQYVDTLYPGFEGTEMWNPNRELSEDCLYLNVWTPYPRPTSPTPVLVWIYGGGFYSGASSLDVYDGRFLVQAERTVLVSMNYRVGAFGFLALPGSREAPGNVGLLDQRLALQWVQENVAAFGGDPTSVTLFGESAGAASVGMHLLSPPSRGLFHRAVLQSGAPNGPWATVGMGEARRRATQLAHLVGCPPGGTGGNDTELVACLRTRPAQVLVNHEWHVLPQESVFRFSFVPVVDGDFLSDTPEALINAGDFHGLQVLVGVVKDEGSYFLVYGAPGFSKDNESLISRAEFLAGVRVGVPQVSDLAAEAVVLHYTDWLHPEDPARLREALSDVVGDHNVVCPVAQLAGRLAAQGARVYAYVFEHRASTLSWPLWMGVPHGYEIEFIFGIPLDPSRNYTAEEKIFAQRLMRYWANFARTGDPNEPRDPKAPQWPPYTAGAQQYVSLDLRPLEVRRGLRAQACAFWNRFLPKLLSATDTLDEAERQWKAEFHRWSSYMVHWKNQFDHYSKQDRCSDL

SMILES | Potency [1] | Potency [2] | Potency [3] | Potency [4]
SC1CCCCC1 | inactive | inactive | inactive | –
CC(=O)O[C@H]1C[C@@H]2CC[C@@H]3[C@H](CC[C@@]4(C)[C@H]3C[C@H]([N+]3(C)CCCCC3)[C@@H]4OC(C)=O)[C@@]2(C)C[C@@H]1N1CCCCC1 | 17.4 µM (active) | – | inactive | –
O=C(CCBr)N1CCN(C(=O)CCBr)CC1 | inactive | – | inactive | –
COc1c(N2C[C@@H]3CCCN[C@@H]3C2)c(F)cc2c(=O)c(C(=O)O)cn(C3CC3)c12 | inactive | – | inactive | –
CC(Cc1ccc(O)c(O)c1)C(C)Cc1ccc(O)c(O)c1 (stereo unspecified) | inactive | – | inactive | –
O=C(Nc1cccc([N+](=O)[O-])c1)c1cc2ccccc2cc1O | inactive | inactive | inactive | –
CCOC(=O)c1ccc(NC(=O)CN2CCCCC2)cc1 | 30.9 µM (active) | – | inactive | –
CC1CC(=O)CC(C)(C)C1 (stereo unspecified) | inactive | inactive | inactive | –
CCN(Cc1cccc(S(=O)(=O)O)c1)c1ccc(C(=C2C=CC(=[N+](CC)Cc3cccc(S(=O)(=O)[O-])c3)C=C2)c2ccccc2)cc1 | inactive | – | inactive | –
O=C(Nc1ccc(Cl)c(Cl)c1)c1cc(Cl)cc(Cl)c1O | inactive | – | inactive | –
CCCCC/C=C\C/C=C\CCCCCCCC(=O)NC(C)c1ccccc1 (stereo unspecified) | inactive | inactive | inactive | –
Oc1c(Cl)cc(Cl)c(Cl)c1Cc1c(O)c(Cl)cc(Cl)c1Cl | inactive | inactive | inactive | –
CC(=O)c1ccc2c(c1)N(CCCN1CCC(CCO)CC1)c1ccccc1S2 | 38.9 µM (active) | 17.4 µM (active) | inactive | –
CCc1cc(Cc2cc(CC)c(N)c(CC)c2)cc(CC)c1N | inactive | – | inactive | –
CCCCCCCC/C=C/CCCCCCCC1=NCCN1CCO | inactive | – | inactive | –
CC(C)=CCC/C(C)=C/C=N/O | inactive | inactive | inactive | –
CCCCCCCCCCCCCCOS(=O)(=O)O | inactive | inactive | inactive | –
COc1cc(N)c(Cl)cc1C(=O)NC1CCN(CCCOc2ccc(F)cc2)CC1OC (stereo unspecified) | inactive | – | inactive | –
Cc1nc(N)nc(N)c1-c1ccc(Cl)c(Cl)c1 | inactive | – | inactive | –
CC(=O)/C=C/C=C1/C2CCC(C2)C1(C)C (stereo unspecified) | 27.5 µM (active) | – | inactive | –
O=C(CS(=O)Cc1ccco1)NC/C=C\COc1cc(CN2CCCCC2)ccn1 (stereo unspecified) | 38.9 µM (active) | – | inactive | –

SMILES | Potency [1] | Potency [2] | Potency [3] | Potency [4]
CCN(CC)C(C)CN1c2ccccc2Sc2ccccc21 (stereo unspecified) | inactive | – | inactive | –
C=CCc1cc(S(=O)(=O)c2ccc(O)c(CC=C)c2)ccc1O | inactive | – | inactive | –
CCCN(CCc1cccs1)[C@H]1CCc2c(O)cccc2C1 | 13.8 µM (active) | 11 µM (active) | inactive | –
CCCCCC/C=C\CCCCCCCC(=O)O | inactive | inactive | inactive | –
OCCN1CCN(CCCN2c3ccccc3Sc3ccc(C(F)(F)F)cc32)CC1 | inactive | – | inactive | –
CC(C)(C)c1cc(CO)cc(C(C)(C)C)c1O | – | inactive | inactive | inactive
CCc1cc(C2=C(C(=O)O)N(c3ccccc3C(F)(F)F)S(=O)(=O)c3ccccc32)cc2c1OCO2 | – | inactive | inactive | inactive
CCC(C)(C)C1CCC(=O)CC1 | – | inactive | inactive | inactive
CC[C@@]1(c2ccccc2)NC(=O)N(C)C1=O | – | inactive | inactive | inactive
O=C(OCC(COC(=O)c1cccnc1)(COC(=O)c1cccnc1)COC(=O)c1cccnc1)c1cccnc1 | – | inactive | inactive | inactive
CC(C)C(=O)O | – | inactive | inactive | inactive
CCN1CCCC1CNC(=O)c1cc(S(N)(=O)=O)ccc1OC (stereo unspecified) | – | inactive | inactive | inactive
Cc1oc2c(NC(=O)c3c(Cl)cccc3Cl)cccc2c1C(C)(C)O | – | inactive | inactive | inactive
CCCCNc1ccc(C(=O)OCCN(CC)CC)cc1 | – | 2.45 µM (active) | inactive | 30.9 µM (active)
[Cl][Pt-2]([Cl])([Cl])[Cl] | – | 35.7 µM (active) | – | 17.9 µM (active)
O=C(OOC(=O)c1ccccc1)c1ccccc1 | – | inactive | inactive | inactive
CCC1(C)C(=O)N(Cl)C(=O)N1Cl (stereo unspecified) | – | inactive | inactive | inactive
CCCCCCCCCCCCCC[P+](CCCC)(CCCC)CCCC | – | 35.4 µM (active) and 63.3 µM (active) | inactive | 31.6 µM (active) and 39.9 µM (active)
CO[Si](C)(OC)OC | – | inactive | inactive | inactive
CC(C)CCCC(C)NCCC(C)C (stereo unspecified) | – | inactive | inactive | inactive
